PI5P4K alpha inh – PI5P4K alpha (human) kinase inhibition; P48426; 1.2% of 330,000 active; max response, %; PI5P4Kalpha enzyme, ADP-Glo luminescence, 60 min; active compounds read low; active = max response of -50% or lower; inconclusive = between -30% and -50%; inactive = -30% or higher; note: value at the top dose of about 77 µM
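qHTS, 1536-well: enzyme/substrate mix, compound by pin tool, 5 microM ATP final; RT 60 min; ADP-Glo reagents 1 (45 min) then 2 (30 min); luminescence.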
G9a block – inhibitors of human histone lysine methyltransferase G9a; Q96KQ7; G9a H3K9 monomethylation, AlphaScreen, 2 h; Potency, µM (titrated, usually from 102 µM), most hits filed as inhibitors; 8.8% of 350,000 active; AID 504332; note: nearly all actives have a fitted effect of over 75% in size
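Compounds were preincubated with 20 nM G9a for 15 min, after which biotinylated H3K9 peptide (500 nM) and SAM (20 uM) started a 2 h room-temperature reaction. Monomethylated product was quantified by antibody-based AlphaScreen chemiluminescence.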
BAZ2B block – blocks human BAZ2B | Q9UIF8 | AlphaScreen BAZ2B-H3K14Ac peptide displacement | Potency, µM (series often up to 114 µM), hits mostly inhibitors | 4.4% of 360,000 active; note: nearly all actives have a fitted effect of over 60% in size
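In this displacement format the biotinylated H3(5-23) peptide acetylated at Lys14 serves as ligand at 50 nM, with BAZ2B at 50 nM in PBS pH 7.4 containing 0.01% Tween-20. Donor and acceptor beads are 10 ug/mL final.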
PLK1 PBD block – inhibitors of human PLK1 polo-box domain binding; P53350; Plk1 PBD binding of FITC phosphopeptide, fluorescence polarization; Potency, µM, hits mostly inhibitors; 2.8% of 360,000 active; AID 720504; note: series mostly up to about 57 µM; nearly all actives have a fitted effect of over 65% in size
JMJD2A Tudor inh – JMJD2A Tudor domain (human) inhibition | AlphaScreen JMJD2A-Tudor / H3K4me3 peptide binding | 4.4% of 390,000 active | Potency, µM (titrated, usually from 114 µM), actives largely listed as inhibitors; note: nearly all actives have a fitted effect of over 50% in size
Target sequence (O75164 whole entry, looked up, the tested form may be a part): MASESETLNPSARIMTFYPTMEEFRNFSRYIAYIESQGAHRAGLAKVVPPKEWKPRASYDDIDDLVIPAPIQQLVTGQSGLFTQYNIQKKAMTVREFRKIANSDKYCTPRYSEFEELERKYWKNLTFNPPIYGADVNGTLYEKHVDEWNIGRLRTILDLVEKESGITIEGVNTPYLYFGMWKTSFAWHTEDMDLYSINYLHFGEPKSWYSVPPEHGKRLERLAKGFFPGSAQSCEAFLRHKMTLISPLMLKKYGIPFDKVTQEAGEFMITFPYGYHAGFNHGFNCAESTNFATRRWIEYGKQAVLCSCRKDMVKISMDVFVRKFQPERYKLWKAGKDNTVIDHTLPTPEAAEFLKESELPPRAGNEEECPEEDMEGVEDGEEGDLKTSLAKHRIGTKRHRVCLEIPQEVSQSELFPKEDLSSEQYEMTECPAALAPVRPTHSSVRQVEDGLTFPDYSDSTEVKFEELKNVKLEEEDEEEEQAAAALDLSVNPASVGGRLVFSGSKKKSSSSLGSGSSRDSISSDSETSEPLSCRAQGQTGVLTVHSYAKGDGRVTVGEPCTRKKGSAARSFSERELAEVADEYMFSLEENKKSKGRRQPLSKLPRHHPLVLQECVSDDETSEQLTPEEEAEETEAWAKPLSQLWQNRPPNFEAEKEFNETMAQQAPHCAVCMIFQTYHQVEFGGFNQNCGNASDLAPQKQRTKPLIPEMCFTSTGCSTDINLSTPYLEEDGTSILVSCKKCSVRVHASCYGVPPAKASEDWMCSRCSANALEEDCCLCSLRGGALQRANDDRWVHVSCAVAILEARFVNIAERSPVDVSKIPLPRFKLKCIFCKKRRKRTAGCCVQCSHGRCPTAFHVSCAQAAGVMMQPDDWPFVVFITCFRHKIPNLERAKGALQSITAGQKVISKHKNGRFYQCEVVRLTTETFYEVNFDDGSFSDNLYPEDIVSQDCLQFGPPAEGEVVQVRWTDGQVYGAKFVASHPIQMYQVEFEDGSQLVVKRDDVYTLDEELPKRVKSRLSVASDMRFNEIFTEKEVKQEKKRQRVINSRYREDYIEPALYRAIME
HP1b binding inh – blocks HP1-beta chromodomain binding to methylated histone tails | AlphaScreen HP1-beta / biotin-H3K9me3 peptide binding | Potency, µM (series often up to 114 µM), most hits filed as inhibitors | AID 540317 | P83916 | 0.56% of 390,000 active; note: nearly all actives have a fitted effect of over 70% in size
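Compound inhibition of the preformed complex between 50 nM HP1-beta and 50 nM biotinylated H3K9me3 peptide was read by AlphaScreen. Buffer was PBS pH 7.4 with 0.01% Tween-20. Incubations ran 30 min at room temperature, with 10 ug/mL donor/acceptor beads.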
Large screens that a line does not name were inactive. Only some compounds are listed: those with a hit (about 12% of all), similar ones and a draw of the others. Unless noted, calls come from the whole dose curve; as a rule, active = well fitted curve in the direction sought with a large enough effect; inconclusive = small, poorly fitted or top-dose-only effect, or another doubt; inactive = no such curve, though single readings can be large; an effect the other way counts as inactive or inconclusive.

CN1CCN(Cc2nc3c([nH]2)c(=O)[nH]c(=O)n3C)CC1	G9a block inconclusive, JMJD2A Tudor inh 10µM
CC1N(C)c2cccc3cccc(c23)N1C	G9a block 2µM, BAZ2B block 50µM, PLK1 PBD block inconclusive, HP1b binding inh inconclusive
N#Cc1cccc(NC(=O)Cn2cnc(S(=O)(=O)N3CCOCC3)c2)c1	G9a block inconclusive, PLK1 PBD block 9.47µM, JMJD2A Tudor inh inconclusive
CCCCSc1nc(N)nc2c1ncn2C1OC(CO)C(O)C1O (stereo not drawn)	none (no result: G9a block, BAZ2B block)
Cc1cc(N2CCN(C)CC2)nc2ccc(NC(=S)N3CCCCCC3)cc12	G9a block 56µM
O=C(CSc1cccc2cccnc12)OCC(=O)c1ccccc1	PLK1 PBD block 21µM, JMJD2A Tudor inh 35µM
CC(C(=O)Nc1ccccc1C(=O)N1CCCC1)n1nnc2ccccc21 (stereo not drawn)	G9a block 18µM (no result: PI5P4K alpha inh)
S=C(NNc1ccc2ccccc2c1)NC1CCCCC1	G9a block 11.2µM, BAZ2B block 8.91µM, JMJD2A Tudor inh 3.98µM, HP1b binding inh 28.2µM
C[C@H](NC(=O)OC(C)(C)C)c1nnc(SCc2c(F)cccc2Cl)o1	BAZ2B block 89µM (no result: PI5P4K alpha inh, PLK1 PBD block)
COc1ccccc1N1CCN(C(=O)c2ccccc2SCC(=O)N2CCCC2)CC1	G9a block 79.4µM, PLK1 PBD block inconclusive
CCOc1ccc(NC(=O)CN(C)C(=O)c2cc([N+](=O)[O-])ccc2N2CCOCC2)cc1OCC	none
S=c1[nH]nc(Cc2ccc(Cl)cc2)n1-c1ccc2c(c1)OCCO2	BAZ2B block inconclusive, JMJD2A Tudor inh inconclusive (no result: G9a block)
CCOC(=O)c1[nH]c(=S)[nH]c1C	PLK1 PBD block inconclusive, JMJD2A Tudor inh 5µM (no result: G9a block, BAZ2B block)
COc1ccc(C2/C=C\CN(CC(C)C)CC(=O)N2Cc2cccc(F)c2)cc1 (stereo not drawn)	G9a block 31.6µM (no result: BAZ2B block)
O=C1CCCC2=C1C(c1ccccc1)C1C(=O)c3ccccc3C1=N2 (stereo not drawn)	G9a block inconclusive, BAZ2B block inconclusive, JMJD2A Tudor inh inconclusive, HP1b binding inh inconclusive
CC(C)Cc1ccc(C(=O)Nc2ccc(Cc3ccncc3)cc2)o1	none
COc1cccc(C2=CC(c3cccc(OC)c3OC)n3nnnc3N2)c1 (stereo not drawn)	G9a block 10µM
COC(Cc1ccccc1N1CCCC1=O)OC	G9a block 56.2µM, BAZ2B block inconclusive
O=C1C=C(c2ccc3c(c2)oc2ccccc23)C[C@@H](c2ccc(Cl)cc2)C1	none
S=C(Nc1ccc(Oc2ccccc2)cc1)NC1CCCCC1	none
CCCN(CCC)C(=O)c1ccc2c(c1)S(=O)(=O)c1ccccc1C2=O	G9a block 79.4µM, JMJD2A Tudor inh inconclusive
Cc1nc2ccccc2c(=O)n1/N=C/c1ccccc1	none (no result: PI5P4K alpha inh)
COc1cc(NC(=O)CCc2c(C)n(C)c3cc(-c4ccccc4C)nn3c2=O)cc(OC)c1OC	none (no result: PI5P4K alpha inh, PLK1 PBD block)
COc1cc(OC)cc(C(=O)Oc2c(CN3CCOCC3)cc(Cl)c3cccnc23)c1	BAZ2B block 22µM
O=[N+]([O-])c1ccc(N2CCN(Cc3cccc([N+](=O)[O-])c3)CC2)cc1	BAZ2B block inconclusive, JMJD2A Tudor inh inconclusive
COc1cc(/C=N/Nc2ccc([N+](=O)[O-])cc2S(=O)(=O)N2CCOCC2)cc(OC)c1OC	G9a block inconclusive
O=c1[nH]c2cc(Cl)c(Cl)cc2[nH]c1=O	none (no result: PI5P4K alpha inh, BAZ2B block, PLK1 PBD block, JMJD2A Tudor inh, HP1b binding inh)
CCCCC(=O)Nc1ccc(C(=O)NNC(=O)c2ccc(C)c(Br)c2)cc1	G9a block inconclusive, JMJD2A Tudor inh 56.2µM
Cc1csc(NC(=O)c2cnccn2)n1	G9a block 3.5µM, BAZ2B block inconclusive, JMJD2A Tudor inh 7.9µM
Cc1cc(C)nc(SCc2nnc(SCC(=O)Nc3nc(-c4ccccc4)cs3)n2C)n1	none
O=C(NC1CCCC1)C(c1ccccc1)n1c(-c2ccc3c(c2)CCO3)nc2ccccc21 (stereo not drawn)	none (no result: G9a block, BAZ2B block, JMJD2A Tudor inh, HP1b binding inh)
S=c1nccc(-c2cccs2)[nH]1	PLK1 PBD block 12µM
COc1ccc(C2C(C(N)=O)=C(C)Nc3nc(CCCO)nn32)c(OC)c1 (stereo not drawn)	none (no result: PI5P4K alpha inh, PLK1 PBD block)
